Data taken from the supplement of paper PMC6555819.

Legend:
Test in all cases: PBM binding z-score (relative to random genomic background probes); higher = stronger binding; sequences stand for … in GC…GCGATTGACAGCGTAGAATGAAGG
[1] = system: FXR:RXRa (NR concentration 270 nM, RXRa partner concentration 90 nM)
In short: (§1)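 Antibodies against each partner of ligand-free nuclear receptor dimers (one per run) detected binding on custom Agilent 4×180K protein-binding microarrays after 1 h incubation. The double-stranded probes had 34-nt variable regions carrying direct-repeat seeds, single-nucleotide variants, half-site ablations and random human genomic background sequences. Binding z-scores, from regression-normalized fluorescence, use the random background probes as reference.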

[2] = system: LXRa:RXRa (NR concentration 270 nM, RXRa partner concentration 90 nM)
In short: as §1

[3] = system: LXRa homodimer (NR concentration 270 nM)
In short: as §1

[4] = system: LXRb:RXRa (NR concentration 270 nM, RXRa partner concentration 90 nM)
In short: as §1

[5] = system: LXRb homodimer (NR concentration 270 nM)
In short: as §1

[6] = system: PPARa:RXRa (NR concentration 270 nM, RXRa partner concentration 90 nM)
In short: as §1

[7] = system: PPARg:RXRa (NR concentration 180 nM, RXRa partner concentration 90 nM)
In short: as §1

[8] = system: PPARg:RXRa 270nM:90nM, anti-RXR (NR concentration 270 nM, RXRa partner concentration 90 nM)
In short: as §1

[9] = system: PPARg:RXRa 30nM:10nM, anti-RXR (NR concentration 30 nM, RXRa partner concentration 10 nM)
In short: as §1

[10] = system: PPARg:RXRa 90nM:30nM, anti-RXR (NR concentration 90 nM, RXRa partner concentration 30 nM)
In short: as §1

[11] = system: PPARg:RXRa DBDmut IVT, anti-RXR (DBD mutation: RXRa K156A/R161A, NR concentration 270 nM, RXRa partner concentration 90 nM)
In short: as §1

[12] = system: PPARg:RXRa IVT, anti-PPARg (NR concentration 270 nM, RXRa partner concentration 90 nM)
In short: as §1

[13] = system: PPARg DBDmut IVT, anti-PPARg (DBD mutation: PPARg1 K132A/R137A, NR concentration 270 nM)
In short: as §1

[14] = system: PPARg homodimer (NR concentration 180 nM)
In short: as §1

[15] = system: PXR:RXRa (NR concentration 270 nM, RXRa partner concentration 90 nM)
In short: as §1

[16] = system: PXR homodimer (NR concentration 270 nM)
In short: as §1

[17] = system: RARa:RXR (NR concentration 270 nM, RXRa partner concentration 90 nM)
In short: as §1

[18] = system: RARa homodimer (NR concentration 270 nM)
In short: as §1

[19] = system: RARb:RXRa (NR concentration 270 nM, RXRa partner concentration 90 nM)
In short: as §1

[20] = system: PPARg DBDmut:RXRa IVT, anti-PPARg (DBD mutation: PPARg1 K132A/R137A, NR concentration 270 nM, RXRa partner concentration 90 nM)
In short: as §1

Row | Sequence | PBM binding z-score [1] | PBM binding z-score [2] | PBM binding z-score [3] | PBM binding z-score [4] | PBM binding z-score [5] | PBM binding z-score [6] | PBM binding z-score [7] | PBM binding z-score [8] | PBM binding z-score [9] | PBM binding z-score [10] | PBM binding z-score [11] | PBM binding z-score [12] | PBM binding z-score [13] | PBM binding z-score [14] | PBM binding z-score [15] | PBM binding z-score [16] | PBM binding z-score [17] | PBM binding z-score [18] | PBM binding z-score [19] | PBM binding z-score [20]
1 | ATATCTAGGTTAGGGTCATTCAGAAAGTAGGGAA | 4.54 | 4.26 | 1.73 | 4.39 | 2.24 | 5.65 | 7.73 | 6.5 | 4.33 | 6.58 | 6.71 | 6.95 | 2.23 | 3.98 | 4.33 | 2.01 | 4.78 | 2.98 | 3.43 | –
2 | CGAACTAGGTCACCAGGTCAGTGAAGAGGTTGGA | 4.69 | 3.38 | 0.525 | 2.7 | -0.48 | 5.78 | 9.48 | 7.31 | 5.4 | 7.06 | 8.35 | 8.61 | 0.92 | 2.94 | 3.16 | 0.301 | 4.36 | 1.02 | 4.61 | –
3 | CGCACTAGGTCACCAGGACAGTGAAGAGGTTGGA | 3.84 | 2.51 | 0.256 | 1.9 | -0.125 | 4.91 | 8.32 | 6.61 | 4.56 | 6.23 | 8.2 | 8.52 | 2.13 | 1.92 | 1.29 | 0.413 | 2.48 | 0.466 | 4.12 | –
4 | ATATTTAGGTTAGGGTCATTCAGAAAGTAGGGAA | 4.69 | 4.1 | 1.88 | 4.8 | 3.1 | 5.27 | 6.6 | 5.63 | 3.17 | 5.27 | 5.81 | 5.68 | 3.04 | 4.04 | 4.34 | 2.43 | 4.64 | 4.29 | 3.73 | –
5 | ATATGTAGGTTAGGGTTATTCAGAAAGTAGGGAA | 2.3 | 2.27 | 0.961 | 2.84 | 1.66 | 4.11 | 5.61 | 5.21 | 3.18 | 4.8 | 6.88 | 6.54 | 2.32 | 2.77 | 2.33 | 1.31 | 2.55 | 1.94 | 1.57 | –
6 | CGAACTAGGTCAAAGGACAGTGTAAGGCGACGTA | 3.76 | 2.6 | -0.176 | 1.73 | -0.314 | 5.13 | 9.94 | 8.19 | 6.9 | 8.83 | 7.92 | 7.95 | -0.12 | 0.849 | 1.19 | -0.0737 | 2.22 | 0.371 | 3.91 | –
7 | ATATGTAAGTTAGGGTCATTCAGAAAGTAGGGAA | 4.8 | 4.5 | 1.55 | 4.13 | 1.31 | 4.91 | 2.88 | 3.41 | 1.15 | 2.64 | 1.38 | 2.41 | 1.73 | 2.2 | 4.63 | 1.59 | 5.07 | 1.77 | 3.23 | –
8 | CGAACTAGGTCACCAGGACAGTTAAGAGGTTGGA | 3.97 | 2.32 | 0.241 | 1.84 | -0.421 | 5.2 | 8.53 | 6.67 | 4.77 | 6.38 | 8.1 | 8.64 | 5.1 | 2.14 | 1.49 | 0.424 | 2.73 | 0.481 | 4.2 | –
9 | CGAACTAGGTCACCAGGACTGTGAAGAGGTTGGA | 4.32 | 2.55 | -0.155 | 1.59 | -0.403 | 5.08 | 8.54 | 6.81 | 4.45 | 6.79 | 8.46 | 8.71 | 1.86 | 3.94 | 1.55 | -0.354 | 2.79 | 0.25 | 4.27 | –
10 | ATATGTAGGTTCGGGTCATTCAGAAAGTAGGGAA | 3.32 | 2.84 | 1.01 | 3.38 | 1.52 | 4.37 | 4.22 | 4.12 | 1.6 | 3.34 | 3.06 | 4.01 | 1.7 | 2.61 | 3.53 | 1.57 | 3.97 | 1.72 | 2.5 | –
11 | TAGCCTAGGTCATGGGCCTGTATACCACGCGAAC | 4.51 | 3.39 | 0.196 | 2.64 | -0.604 | 4.12 | – | 3.29 | 0.751 | 2.07 | 1.69 | 3.19 | -0.135 | 1.45 | 1.82 | -0.611 | 3.17 | 0.359 | 3.97 | 0.382
12 | CAAACTAGGTCACGAAAGGTCAAAATCGAATGAC | 7.3 | 8.11 | 7.47 | 7.37 | 2.57 | 6.41 | – | 8.29 | 6.67 | 8.42 | 8.56 | 8.77 | 2.48 | 5.97 | 6.92 | 3.06 | 7.6 | 4.93 | 5.41 | 2.54
13 | ATATGTAGGTTAGGGTCATTCTGAAAGTAGGGAA | 4.59 | 3.97 | 1.34 | 4.53 | 1.8 | 5.46 | 7.45 | 6.24 | 3.83 | 5.9 | 6.26 | 6.44 | 1.97 | 2.88 | 4.18 | 1.87 | – | 1.91 | 3.35 | –
14 | CGTCCAAGGTCAATGTTAGGTCAGTGAAAGCATT | 6.44 | 5.88 | 2.85 | 4.38 | 1.35 | 5.51 | – | 4.66 | 0.937 | 3.1 | 2.85 | 3.43 | -0.256 | 3.57 | 4.77 | 1.6 | 5.78 | 1.18 | – | -0.0958
15 | CGAACTAGGTCACCAGGACAGTGAGGAGGTTGGA | 3.89 | 2.25 | 0.127 | 1.33 | -0.378 | 4.93 | 7.97 | 6.87 | 4.45 | 6.61 | 8.37 | 8.24 | -0.39 | 1.56 | 0.988 | -0.539 | 1.93 | 0.16 | 4.16 | –
